Source: PubChem
Fam108B counter: mouse Fam108B serine hydrolase inhibitors, primary screen, counter-screen for RBBP9 inhibitor project, biochemical, fluorescence polarization; recombinant Fam108B, FP-Rh probe fluorescence polarization; inhibition, % at 9.51 µM; actives 0.33% (n = 300,000);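 active = inhibition above the screen mean inhibition plus 3 SD, computed separately per campaign, cut at about 18% in these data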;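 also: inhibitors lower polarization as less probe binds the enzyme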
LYPLA2 counter: LYPLA2 inhibitors, primary screen, counter-screen for PME1 inhibitor project, biochemical, fluorescence polarization, FP-Rh probe ABPP. Acyl-protein thioesterase 2 (Homo sapiens), O95372. recombinant LYPLA2. inhibition, % at 5.9 µM. actives 0.38% (n = 320,000). AID 2177, 2009;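 active = inhibition above the screen-wide mean plus 3 SD, limit set per campaign, cut at about 26% in these data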
Target sequence (O95372 whole entry, looked up): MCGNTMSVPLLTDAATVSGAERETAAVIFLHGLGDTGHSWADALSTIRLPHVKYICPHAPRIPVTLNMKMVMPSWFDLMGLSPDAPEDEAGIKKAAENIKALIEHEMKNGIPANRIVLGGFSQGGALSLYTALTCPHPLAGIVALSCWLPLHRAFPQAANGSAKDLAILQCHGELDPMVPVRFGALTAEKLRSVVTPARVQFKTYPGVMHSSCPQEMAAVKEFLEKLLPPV
LYPLA1 inh: LYPLA1 inhibitors, primary screen, counter-screen for PME1 inhibitor project, biochemical, fluorescence polarization, FP-Rh probe ABPP; Acyl-protein thioesterase 1 (Homo sapiens), O75608; inhibition, % at 5.9 µM; actives 0.16% (n = 320,000); AID 2174, 2009; recombinant LYPLA1;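 active = inhibition above the mean of all tested compounds plus 3 SD, set per campaign, cut at about 14% in these data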;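 also: inhibitors block serine hydrolase probe labeling of LYPLA1 so polarization falls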
Target sequence (O75608 whole entry, looked up): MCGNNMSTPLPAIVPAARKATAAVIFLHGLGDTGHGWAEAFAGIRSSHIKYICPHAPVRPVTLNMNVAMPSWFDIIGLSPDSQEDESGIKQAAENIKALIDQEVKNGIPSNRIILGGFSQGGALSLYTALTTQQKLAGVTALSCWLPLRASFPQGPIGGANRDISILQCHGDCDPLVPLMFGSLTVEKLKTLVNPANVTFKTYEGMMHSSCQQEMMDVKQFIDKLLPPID
GSTO1 counter: inhibitors of recombinant GSTO1, primary screen, counter-screen for RBBP9 inhibitor project, biochemical, fluorescence polarization; actives 1.1% (n = 300,000); Glutathione S-transferase omega-1 (Homo sapiens), P78417; AID 1974, 2009; activity-based probe fluorescence polarization; inhibition, % at 5.96 µM;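 active = inhibition above the campaign mean inhibition plus 3 SD, cut at about 35% in these data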
Target sequence (P78417 whole entry, looked up): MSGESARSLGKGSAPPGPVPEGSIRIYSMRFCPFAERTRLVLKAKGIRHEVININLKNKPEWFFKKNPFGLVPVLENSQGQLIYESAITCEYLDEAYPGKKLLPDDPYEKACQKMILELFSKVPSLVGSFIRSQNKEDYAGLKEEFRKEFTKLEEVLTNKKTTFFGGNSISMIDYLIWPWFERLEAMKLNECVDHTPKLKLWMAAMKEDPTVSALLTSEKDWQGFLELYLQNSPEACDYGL
PAD4 inh: human PAD4 inhibitors, primary screen, biochemical, fluorescence polarization, 1536-well format; actives 0.41% (n = 330,000); inhibition, % at 6.36 µM; recombinant PAD4, RCA probe fluorescence polarization; AID 485272, 2010;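 active = percent inhibition above a cutoff equal to the mean of all tested compounds plus 3 SD, cut at about 15% in these data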
PME-1 primary: PME-1 inhibitors via competitive probe labeling, primary screen, biochemical, fluorescence polarization, FP-Rh probe, HTS | Protein phosphatase methylesterase 1 (Homo sapiens), Q9Y570 | recombinant PME-1 | inhibition, % at 5.9 µM | actives 0.53% (n = 320,000) | AID 2130, 2009;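 active = inhibition above the campaign mean of all compounds plus 3 SD, cut at about 26% in these data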;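 also: competitive labeling of PME-1 active site by serine hydrolase directed probe; inhibitors block probe labeling so polarization falls and inhibition rises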
PAD4 FP conf: human PAD4 inhibitors, confirmation, biochemical, fluorescence polarization; inhibition, % at 6.36 µM; AID 488796, 2010; recombinant PAD4, RCA probe fluorescence polarization; actives 28% (n = 1,200); shares compounds with PAD4 inh;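 active = mean inhibition across replicates above the hit cutoff set by the earlier primary screen, cut at about 15% in these data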;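 also: inhibitors block active-site labeling by the probe so polarization falls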
Each line names hits and unclear results; the compound was inactive in the other large screens (follow-up assays come after a bar, where shown). Sampled rows, rich in hits. Any-hit rate of the full collection: about 1.8%.

O=C(Nc1nc(=O)c2ccccc2s1)c1ccccc1	PAD4 inh 24 | PAD4 FP conf inactive
Cc1ccc(S(=O)(=O)Nc2ccc3oc(=O)sc3c2)c(C)c1	PAD4 inh 21.9 | PAD4 FP conf inactive
O=C(O)c1ccccc1SSc1ccccc1C(=O)O	PAD4 inh 45.2 | PAD4 FP conf 38.0
CCN(CC)S(=O)(=O)c1ccc(C)c(NC(=O)COC(=O)CN2C(=O)NC(C)(C)C2=O)c1	none
CN(c1ccc(OCC(=O)NC2CCC(O)CC2)cc1)S(=O)(=O)c1ccc(Cl)cc1 (centres undefined)	none (no result: Fam108B counter, LYPLA2 counter, LYPLA1 inh, GSTO1 counter, PME-1 primary)
CC/C(=C\C(=O)c1ccncc1)Nc1ccc(O)cc1	PAD4 inh 77 | PAD4 FP conf inactive
O=C(CSC1=NCCS1)NC(NC(=O)CSC1=NCCS1)c1ccccc1	none
COc1cc(-c2nc3c4ccccc4nc(=S)n3[nH]2)cc(OC)c1OC	PAD4 inh 16 | PAD4 FP conf 25
CC(C)c1nnc(NC(=O)CCC(=O)NCc2ccc(F)cc2)s1	none
CN(C)S(=O)(=O)c1cc(NC(=O)COC(=O)Cc2cccc3ccccc23)ccc1Cl	none
CCCCN(C(=O)CC1CCCC1)c1c(N)n(CCCC)c(=O)[nH]c1=O	none (no result: Fam108B counter, GSTO1 counter)
COc1ccc(C2=Nn3c(nnc3-c3cccnc3)SC2)cc1OC	PAD4 inh 22 | PAD4 FP conf inactive
COC(=O)c1cc(NC(=O)Cc2ccc(OC)cc2)cc(C(=O)OC)c1	PAD4 inh 21 | PAD4 FP conf 17
O=[N+]([O-])c1ccc(C2CC(c3ccccc3)=Nc3ccccc3S2)cc1 (centres undefined)	PAD4 inh 22 | PAD4 FP conf inactive
CS(=O)(=O)c1ccc(C(=O)Nc2cccc(-c3nc4ccccc4[nH]3)c2)cc1	PAD4 inh 28.0 | PAD4 FP conf inactive
COc1ccccc1/C=C/CN1CCC(Oc2ccc(C(=O)N3CCCC3)cc2)CC1	none
CC1=Nc2ccccc2/C1=C/c1sc(=O)n(CC(=O)N2CCCC2)c1O	none
C(=N\n1cnnc1)/c1ccc2c(c1)OCCO2	PAD4 inh 18 | PAD4 FP conf inactive
CC(C)c1ccc(OCc2nc(-c3ccccn3)no2)c(Br)c1	PAD4 inh 20 | PAD4 FP conf inactive
O=C(Oc1ccc(-c2cnc3ccccc3n2)cc1)c1ccco1	PAD4 inh 36.2 | PAD4 FP conf 34.6
O=C(O)[C@H](Cc1ccccc1)NC(=O)N1CCC(Cc2ccccc2)CC1	PAD4 inh 42 | PAD4 FP conf inactive
CCN(CC)c1nc(N)c2c(N)nc3c(c2c1C#N)CC(c1ccccc1)O3 (centres undefined)	none
CN(C)C(=O)c1cc(C(=O)c2ccccc2Cl)c[nH]1	none
O=C1CC(Nc2ccc(N3CCOCC3)cc2)C(=O)N1Cc1ccccc1 (centres undefined)	PAD4 inh 35 | PAD4 FP conf inactive
CSc1cccc(CN2CCC(Oc3cccc(C(=O)N4CCCC4)c3)CC2)c1	none
Cc1ccc(NC(=O)CN2C(=O)N/C(=C/c3ccco3)C2=O)cc1	none
COc1ccc2nc(C)cc(SCC(=O)N/N=C/c3ccc(O)cc3O)c2c1	none
CN1CCN(S(=O)(=O)c2cccc(C(=O)Nc3sc4c(c3-c3nc5ccccc5[nH]3)CCCC4)c2)CC1	PAD4 inh 19.5 | PAD4 FP conf inactive
Cc1ccc(OCc2nc(-c3ccccn3)no2)c(Br)c1	none
Cc1[nH][nH]c(=O)c1C(c1ccc(-c2cccc(C(=O)O)c2)o1)c1c(C)[nH][nH]c1=O	PAD4 inh 33.3 | PAD4 FP conf inactive
CC(=O)N1CCN(S(=O)(=O)c2cccc(C(=O)OCC(=O)N(CCC#N)c3ccc(F)cc3)c2)CC1	PAD4 inh 29.4 (no result: Fam108B counter, GSTO1 counter) | PAD4 FP conf inactive
Cc1cc(C)c(NC(=O)CSc2nc3ncc(Br)cc3[nH]2)c(C)c1	none
CS(=O)(=O)c1ccc(C(=O)Nc2ccc(-c3nc4ccccc4[nH]3)cc2)cc1	none
COc1ccc(OC)c(NC(=O)c2cc(S(=O)(=O)N3CCCC3)cn2C)c1	none
O=C1C(=O)N(Cc2cccnc2)C(c2cccc([N+](=O)[O-])c2)/C1=C(/O)c1ccc2c(c1)OCO2 (centres undefined)	none
O=C(CSc1nnnn1-c1ccccc1)NCC1(N2CCOCC2)CCCCC1	none (no result: Fam108B counter, GSTO1 counter)
COc1ccc(-c2cc(C(=O)N3CCCCCC3)c3ccccc3n2)c(OC)c1	PAD4 inh 16 | PAD4 FP conf 49
CC1CCCC(NC(=O)c2ccc(F)c(S(=O)(=O)N3CCOCC3)c2)C1C (centres undefined)	none
CC(C)CN1Cc2ccccc2Oc2cc(Br)ccc2S1(=O)=O	none (no result: Fam108B counter, LYPLA2 counter, LYPLA1 inh, GSTO1 counter, PME-1 primary)
COC(=O)c1cc(NC(=O)CSC2=NCCS2)cc(C(=O)OC)c1	PAD4 inh 18 | PAD4 FP conf 15
COC(=O)[C@@H]1C[C@]2(OC(=O)c3ccccc3)C=CC(=O)C[C@@H]2N1C(=O)OCc1ccccc1	PAD4 inh 19 | PAD4 FP conf 22
CC(OC(=O)c1ccccc1C(=O)N(C)c1ccccc1)C(=O)Nc1ccc(C(N)=O)cc1 (centres undefined)	none
CCOC(=O)C1=C(COC(=O)c2sccc2C)NC(=O)NC1C (centres undefined)	none (no result: Fam108B counter, GSTO1 counter)
COCCn1c(N)c(N(Cc2ccccc2)C(=O)C2CCCC2)c(=O)[nH]c1=O	none
CCC(C)(C)NC(=O)C(c1ccc(F)cc1)N(Cc1ccco1)C(=O)c1snc(C(N)=O)c1N (centres undefined)	PAD4 inh 16.3 | PAD4 FP conf inactive
CCOC(=O)c1ccc(NC(=O)Nc2ccc(OC)c(OC)c2)cc1	none
CS(=O)(=O)c1cccc(C(=O)NCc2ccccc2)c1	PAD4 inh 34.7 | PAD4 FP conf inactive
COc1ccccc1N1C(=O)CC(Nc2ccc(N3CCOCC3)cc2)C1=O (centres undefined)	PAD4 inh 24 | PAD4 FP conf inactive
O=C(N[C@H]1C/C=C\C[C@H](CC(=O)N(CCO)Cc2ccccc2)C(=O)N[C@H](Cc2c[nH]c3ccccc23)COC1=O)OCC1c2ccccc2-c2ccccc21	none (no result: Fam108B counter, LYPLA2 counter, LYPLA1 inh, GSTO1 counter, PME-1 primary)
CN1CCS/C1=C/C=C1/SC(=S)N(Cc2ccccc2)C1=O	PAD4 inh 49 | PAD4 FP conf inactive
COc1cc(/C=N/NC(=O)c2cccc(C)c2)ccc1OCC(=O)Nc1ccccc1	none
CCC(=O)N(Cc1cc(=O)[nH]c2ccccc12)c1ccccc1	PAD4 inh 21.2 | PAD4 FP conf 21.9
Cc1nnc(SC(=O)N2c3ccccc3Sc3ccccc32)s1	PAD4 inh 34 | PAD4 FP conf inactive
CCCCNC1c2ccccc2C(=O)N1Cc1ccccc1 (centres undefined)	none
CC1CCC/C(=C\Nc2ccc(O)cc2)C1=O (centres undefined)	GSTO1 counter 37, PAD4 inh 28 | PAD4 FP conf inactive
